Assay results taken from PubChem BioAssay AID651965 (National Center for Advancing Translational Sciences (NCATS), 2013).
The whole screen tested about 340,000 compounds, of which about 6,400 (1.9%) were called active. Another 4% or so got no clear call; they are omitted. What follows is part of a selection rich in actives, with near analogues and random picks from the rest. A number with no mark means an inactive call. The call rests on the fitted dose curve; in most records, active means well fitted falling curve with a large enough effect; inconclusive means small, poorly fitted or top-dose-only effect; inactive means no such curve, though single readings can be large or run the other way.

target: ATP-dependent Clp protease proteolytic subunit (Bacillus subtilis (strain 168)) (UniProt P80244); assay: qHTS Assay for Activators of ClpP; further: the source files actives as falling curves though it sought activators and does not explain the sign; nearly all actives have a fitted effect of over 65% in size; details: purified B. subtilis ClpP, FRET peptide cleavage, 20 min; series mostly up to 57.5 µM; activity change, negative = active: at the top concentration
Sequence (P80244 whole entry, looked up): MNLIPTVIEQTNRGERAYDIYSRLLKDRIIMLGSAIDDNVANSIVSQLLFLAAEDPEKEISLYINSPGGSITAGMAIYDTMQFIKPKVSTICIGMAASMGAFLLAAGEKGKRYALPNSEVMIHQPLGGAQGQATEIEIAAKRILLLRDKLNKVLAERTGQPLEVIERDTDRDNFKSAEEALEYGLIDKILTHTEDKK
In short: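 Purified B. subtilis ClpP, 10 microg/mL final in Tris/HCl pH8 with KCl, BSA, glycerol and Tween-20, cleaved an Abz/nitrotyrosine-quenched decapeptide. Fluorescence (ex 320, em 430) was read at 0 and 20 min at room temperature. Delta was normalized to 5.8 microM ADEP and DMSO/no-enzyme controls.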
Potency means the concentration at half of the fitted maximal effect.

Row | SMILES | activity change, negative = active [%] | Potency
1 | CCC(C)(C)NC(=O)C(c1ccc(O)cc1)N(C(=O)Cn1nnc2ccccc21)c1ccc(NC(C)=O)cc1 (stereo not drawn) | -0.392 | 
2 | COc1ccc(-c2cc3ccc(OCc4nn[nH]n4)cc3oc2=O)cc1 | 12.2 | 
3 | Cc1cc(C)n2nc(C(=O)OCC(=O)N(CCC#N)c3ccc(F)cc3)nc2n1 | -2.14 | 
4 | COc1ccc(C(=O)C(OP(=O)(OC)OC)c2ccccc2OC)cc1 (stereo not drawn) | -1.26 | 
5 | CC(C)CC1C(=O)N(Cc2cn(CC3CCCCC3)nn2)CCS(=O)(=O)N1Cc1ccc(-c2ccc(Cl)cc2)cc1 (stereo not drawn) | -2.28 | 
6 | COc1ccc(OCCn2ccnc2C)cc1 |  | 3.16 µM (active)
7 | CC(C)C(=O)Nc1ccc2c(c1)oc1ccccc12 | -15.9 | 
8 | CC(C)n1c(-c2cccs2)nc2ccccc21 |  | 3.98 µM (active)
9 | CC(=O)C1=CCC(c2ccccc2)N(S(=O)(=O)c2ccc(C)cc2)C1 (stereo not drawn) | -14 | 
10 | COCCCNC(=O)c1cccc2c(-c3ccc(O)c(OC)c3)coc12 | 0.962 | 
11 | O=C(/C=C/c1ccc(Cl)cc1)Nc1ccc(S(=O)(=O)Nc2ncccn2)cc1 | 1.87 | 
12 | COc1ccc(-c2nc(SCC(=O)N3CCCCC3C)n[nH]2)cc1 (stereo not drawn) | -1.11 | 
13 | CN(C)CCCNC(=O)c1ccc2[nH]c3ccccc3c2c1 |  | 12.6 µM (active)
14 | Cc1cc(C)c(C2C3=C(Nc4c2c(C)nn4-c2ccccn2)c2ccccc2C3=O)c(C)c1 (stereo not drawn) | -1.74 | 
15 | CCN1CCN(C(=O)Cn2nc(C)n3c(cc4c(OC)cccc43)c2=O)CC1 | 3.98 | 
16 | CN(Cc1ccccc1)C(=O)CCC1CCN(C(=O)c2ccco2)CC1 | 1.04 | 
17 | O=C(NCC(c1cccs1)N1CCOCC1)c1cc(-c2ccccn2)nc2ccccc12 (stereo not drawn) | -5.18 | 
18 | CCN1CCN(c2ccc(/C=C/c3ccnc4ccccc34)cc2)CC1 | -1.67 | 
19 | O=C(N/N=C\C1CC=CCC1)c1ccc(Br)o1 (stereo not drawn) | -1.65 | 
20 | COC(=O)[C@]12CCCCC=C1N(Cc1ccc3c(c1)OCO3)C(=O)[C@H](CC(=O)NCc1cccs1)C2 | -1.48 | 
21 | Cc1cccc(C)c1-n1nnnc1C(CCc1ccccc1)N1CCN(C/C=C/c2ccccc2)CC1 (stereo not drawn) | 2.81 | 

Row | SMILES | activity change, negative = active [%] | Potency
22 | Cc1cccc(CN2CCN(C3CN(Cc4ccccc4)S(=O)(=O)C3)CC2)c1 (stereo not drawn) | 1.14 | 
23 | CCOC(=O)c1[nH]c2ccc(OC)cc2c1NC(=O)CCN1CCN(Cc2ccccc2)CC1 |  | 31.6 µM (active)
24 | Cc1nnc(SCC(=O)NCCOc2ccc(Cl)cc2)n1-c1ccccc1 | -4.45 | 
25 | CC(=O)Nc1cccc(-c2ccnc3c2CC(C)(C(=O)NCc2ccccc2)O3)c1 (stereo not drawn) | -13.9 | 
26 | COc1cc(N)c(Cl)cc1C(=O)OCC(=O)c1ccc2c(c1)NC(=O)CO2 |  | 14.1 µM (active)
27 | Cc1[nH]c2ccccc2c1C(=O)c1cc([C@H](NC(=O)OC(C)(C)C)C(C)C)sc1N | -1.88 | 
28 | C[C@@H]1CN([C@@H](C)CO)C(=O)CCCn2nncc2CO[C@H]1CN(C)Cc1ccc(C(F)(F)F)cc1 | -0.773 | 
29 | CC(C)(C)C1CCC(=NNC(=O)c2ccc(Br)o2)CC1 (stereo not drawn) | -0.0122 | 
30 | COc1ccc(C(=O)Nc2ccccc2C(=O)N2CCN(c3ccccc3)CC2)cc1 | -1.35 | 
31 | CCC1(CC)Cc2ccccc2-c2nc3ccccc3c(=O)n21 | -1.31 | 
32 | Cc1ccc(NC(=S)NC(=O)/C=C/c2ccc(Cl)cc2)cc1 | -2.53 | 
33 | COc1ccc(-c2cn[nH]c2-c2ccc(OC)cc2)cc1 | -8.81 | 
34 | Cc1c(C(=O)NCc2ccc(C#N)cc2)sc(=O)n1Cc1ccc(C(=O)N(C)C)cc1 | 1.14 | 
35 | CCCCn1nnnc1C1(C)CCC(=O)N1Cc1ccc(OC)c(OC)c1 (stereo not drawn) | 0.575 | 
36 | Nc1ccccc1-c1nc2ccncc2[nH]1 | 3.69 | 
37 | COc1ccc(Cn2c(=O)[nH]c3cc(C(=O)N4CCN(C(=O)c5ccco5)CC4)ccc3c2=O)cc1 | -8.08 | 
38 | FC(F)(F)c1ccccc1Cc1c(-c2ccccc2)nc2c3ccccc3ccn12 |  | 22.4 µM (active)
39 | CC(=O)Nc1ccc(S(=O)(=O)N2CCN(c3ccccc3)CC2)cc1 | 0.606 | 
40 | CC(C)c1cccc(-c2csc(C(O)c3ccccc3)n2)c1 (stereo not drawn) | -2.46 | 
41 | CC(=O)c1ccc[n+](C(C)CCC(C)[n+]2cccc(C(C)=O)c2)c1 (stereo not drawn) | -0.892 | 
42 | O=C(O)CCC(=O)N(Cc1ccccc1)Cc1ccccc1 | 1.29 | 

Row | SMILES | activity change, negative = active [%] | Potency
43 | CC1=C(C)CC2C(=O)N(c3cccc4ccccc34)C(=O)C2C1 (stereo not drawn) | -0.206 | 
44 | CCN(CC)CCNC(=O)CCCCCn1c(=O)[nH]c2cc(C(=O)OC)ccc2c1=O |  | 28.2 µM (active)
45 | CCC(C)N(c1ccc(/C=C/c2ccnc3ccccc23)cc1)C(C)CC (stereo not drawn) | -0.824 | 
46 | Cc1cccc(C(=O)Nc2ccc(-c3nc4ncccc4o3)cc2C)c1 |  | 35.5 µM (active)
47 | Cc1ccc(S(=O)(=O)NNC(=O)Nc2cccc3ccccc23)cc1 |  | 14.1 µM (active)
48 | Cc1noc(C)c1-c1ccc(C(=O)NCc2ccncc2)c2occc12 | 4.3 | 
49 | COC(=O)Cc1ccc(NC(=S)NCc2ccccc2)cc1 | -1.76 | 
50 | CCC(C)CN1C(=O)CN(S(C)(=O)=O)CC1(C)C(=O)Nc1ccc2c(c1)OCCO2 (stereo not drawn) | -2.44 | 
51 | CS(=O)(=O)N1CCCCC1c1cc(C(=O)NCc2ccccc2)no1 (stereo not drawn) | -3.64 | 
52 | CC(=O)Nc1cc(-c2cccc(CO)c2)cn2c(-c3cccc(C(F)(F)F)c3)cnc12 | -10.7 | 
53 | CCOC1=C2[C@@H](CN(S(=O)(=O)c3ccc(C)cc3)[C@H]2c2ccccc2F)[C@H]2C(=O)N(Cc3ccccc3)C(=O)[C@H]2C1 | -5.97 | 
54 | Cc1cccc(NC(=O)COC(=O)c2ccccc2OCc2cccc(Br)c2)c1 | -7.45 | 
55 | O=S1(=O)CCN(Cc2ccccc2)CC1 | 0.68 | 
56 | COc1ccc2c(CN3CCN(S(=O)(=O)c4cccs4)CC3)cc(=O)oc2c1 | -14.2 | 
57 | COc1ccc(CCNC(=O)COc2cc(C)cc3oc(=O)c(C)c(C)c23)cc1OC | -6.73 | 
58 | CSc1ncnc2c1ncn2CCCNCC1CCCCC1 | -2.79 | 
59 | COc1ccc(-c2cc(C(=O)n3cnc4ccccc43)c3ccccc3n2)cc1 |  | 31.6 µM (active)
60 | CCN(CC(=O)Nc1ccccc1OC)C(=O)CC1CC2CCC1C2 (stereo not drawn) |  | 35.5 µM (active)
61 | CC1(C(=O)Nc2ccc3c(c2)OCCO3)CN(S(C)(=O)=O)CC(=O)N1Cc1cccc(F)c1 (stereo not drawn) | -3.71 | 
62 | O=C(CSC1=Nc2ccccc2C2=NC(c3ccccc3)C(=O)N12)NCC1CCCO1 (stereo not drawn) |  | 17.8 µM (active)
63 | O=C1NC[C@H](CCCCN2CCN(CCc3ccccc3)C(=O)C2=O)N(CC2CCCCC2)C1=O | -1.02 | 
